# Legend:
# Experiment in all cases: DAPPL (digital affinity profiling via proximity ligation, sequencing); 10 mM Tris-HCl pH 7.5, 50 mM NaCl, 1 mM DTT, 4% glycerol, room temperature, 30 min; GST-TFs on glutathione beads, 16-mer random dsDNA library, 0.1% formaldehyde crosslink after washing; high values mean tight binding
# FEV = molecular target: T1, FEV (Homo sapiens, UniProt Q99581 1-238); conditions: protein: recombinant; tags: N-terminal GST; dsDNA, one strand shown
# T1 sequence: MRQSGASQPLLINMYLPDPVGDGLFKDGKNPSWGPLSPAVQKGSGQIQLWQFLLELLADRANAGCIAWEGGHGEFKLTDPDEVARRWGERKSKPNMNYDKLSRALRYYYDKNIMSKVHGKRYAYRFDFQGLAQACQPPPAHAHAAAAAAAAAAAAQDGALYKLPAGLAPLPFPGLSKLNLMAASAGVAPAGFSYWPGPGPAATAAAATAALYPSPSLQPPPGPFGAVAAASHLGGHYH
# Procedure, shortened: (§1)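 A tag-only sample was pooled with DNA-barcoded human transcription factors that had been expressed in yeast as GST fusions and captured on glutathione beads. The pools were incubated for 30 min at room temperature with 200 nmole of a random double-stranded 16-mer DNA library in Tris/NaCl/DTT/glycerol buffer, then washed, crosslinked with 0.1% formaldehyde, proximity-ligated (BsaI/T4 ligase, 1 h, 37 °C), PCR-amplified and sequenced on an Illumina NextSeq500. Binding signal is each hexamer's read frequency for a factor divided by its frequency for the tag-only sample.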
# ETV5 = ETV5 (Homo sapiens, UniProt P41161 1-510); conditions: protein: recombinant; tags: N-terminal GST; dsDNA, one strand shown
# Procedure, shortened: as §1
# HSF1 = HSF1 (Homo sapiens, UniProt Q00613 1-529); conditions: protein: recombinant; tags: N-terminal GST; chain copies: 3; dsDNA, one strand shown
# Procedure, shortened: as §1
# SPIC = molecular target: T2, SPIC (Homo sapiens, UniProt Q8N5J4 1-248); conditions: protein: recombinant; tags: N-terminal GST; dsDNA, one strand shown
# T2 sequence: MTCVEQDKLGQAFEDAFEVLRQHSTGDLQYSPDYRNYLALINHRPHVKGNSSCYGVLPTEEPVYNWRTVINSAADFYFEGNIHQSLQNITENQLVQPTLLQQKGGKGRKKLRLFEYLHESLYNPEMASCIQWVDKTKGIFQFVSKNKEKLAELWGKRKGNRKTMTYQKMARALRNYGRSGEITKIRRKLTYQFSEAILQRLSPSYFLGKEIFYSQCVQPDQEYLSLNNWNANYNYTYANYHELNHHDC
# Procedure, shortened: as §1
# ELF4 = ELF4 (Homo sapiens, UniProt Q99607 1-663); conditions: protein: recombinant; tags: N-terminal GST; dsDNA, one strand shown
# Procedure, shortened: as §1
# ELK4 = molecular target: T3, ELK4 (Homo sapiens, UniProt P28324-2 1-405); conditions: protein: recombinant; tags: N-terminal GST; dsDNA, one strand shown
# T3 sequence: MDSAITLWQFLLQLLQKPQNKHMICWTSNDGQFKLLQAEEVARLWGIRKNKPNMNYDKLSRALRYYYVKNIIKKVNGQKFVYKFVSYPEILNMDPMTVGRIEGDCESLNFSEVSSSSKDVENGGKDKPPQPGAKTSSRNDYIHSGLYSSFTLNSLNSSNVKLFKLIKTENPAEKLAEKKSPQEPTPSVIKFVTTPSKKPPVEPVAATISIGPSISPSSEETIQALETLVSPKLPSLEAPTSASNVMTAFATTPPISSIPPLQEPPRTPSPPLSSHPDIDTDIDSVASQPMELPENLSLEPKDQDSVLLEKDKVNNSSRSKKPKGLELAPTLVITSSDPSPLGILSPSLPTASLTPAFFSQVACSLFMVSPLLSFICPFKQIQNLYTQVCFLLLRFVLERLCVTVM
# Procedure, shortened: as §1
# ETV2 = molecular target: T4, ETV2 (Homo sapiens, UniProt O00321 1-342); conditions: protein: recombinant; tags: N-terminal GST; dsDNA, one strand shown
# T4 sequence: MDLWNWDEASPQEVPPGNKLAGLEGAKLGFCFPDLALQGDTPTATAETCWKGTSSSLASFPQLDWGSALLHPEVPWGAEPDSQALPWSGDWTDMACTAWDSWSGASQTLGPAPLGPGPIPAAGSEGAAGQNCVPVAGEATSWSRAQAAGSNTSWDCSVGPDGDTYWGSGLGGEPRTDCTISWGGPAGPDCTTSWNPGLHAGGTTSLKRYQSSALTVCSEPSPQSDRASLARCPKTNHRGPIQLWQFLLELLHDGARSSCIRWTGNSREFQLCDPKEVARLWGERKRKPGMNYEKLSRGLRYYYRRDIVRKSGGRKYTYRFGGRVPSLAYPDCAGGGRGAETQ
# Procedure, shortened: as §1
# ELF3 = molecular target: T5, ELF3 (Homo sapiens, UniProt P78545 1-371); conditions: protein: recombinant; tags: N-terminal GST; dsDNA, one strand shown
# T5 sequence: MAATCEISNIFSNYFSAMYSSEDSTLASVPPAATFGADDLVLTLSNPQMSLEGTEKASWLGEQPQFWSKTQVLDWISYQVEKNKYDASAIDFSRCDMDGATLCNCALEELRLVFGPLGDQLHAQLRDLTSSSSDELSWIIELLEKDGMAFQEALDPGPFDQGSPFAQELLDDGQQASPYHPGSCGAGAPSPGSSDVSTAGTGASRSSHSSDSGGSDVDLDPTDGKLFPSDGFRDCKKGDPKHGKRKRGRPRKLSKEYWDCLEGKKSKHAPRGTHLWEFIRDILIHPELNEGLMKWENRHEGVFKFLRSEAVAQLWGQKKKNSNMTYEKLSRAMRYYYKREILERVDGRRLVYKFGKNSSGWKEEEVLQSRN
# Procedure, shortened: as §1
# CRX = CRX (Homo sapiens, UniProt O43186 1-299); conditions: protein: recombinant; tags: N-terminal GST; dsDNA, one strand shown
# Procedure, shortened: as §1
# HSF1, sequence (Q00613 whole entry): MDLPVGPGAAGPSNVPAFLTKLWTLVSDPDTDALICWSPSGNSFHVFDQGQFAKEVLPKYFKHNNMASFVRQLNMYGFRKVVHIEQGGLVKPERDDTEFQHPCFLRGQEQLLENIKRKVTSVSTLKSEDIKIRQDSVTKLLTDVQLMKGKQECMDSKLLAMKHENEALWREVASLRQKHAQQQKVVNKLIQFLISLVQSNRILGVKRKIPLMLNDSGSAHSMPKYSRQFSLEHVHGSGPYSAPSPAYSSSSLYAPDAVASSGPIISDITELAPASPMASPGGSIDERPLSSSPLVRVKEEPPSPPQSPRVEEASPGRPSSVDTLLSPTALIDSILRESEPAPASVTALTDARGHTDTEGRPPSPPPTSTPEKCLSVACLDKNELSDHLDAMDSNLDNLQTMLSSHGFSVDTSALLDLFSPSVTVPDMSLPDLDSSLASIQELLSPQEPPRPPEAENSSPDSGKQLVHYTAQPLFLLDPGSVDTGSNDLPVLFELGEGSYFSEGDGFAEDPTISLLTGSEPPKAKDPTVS
# ELF4, sequence (Q99607 whole entry): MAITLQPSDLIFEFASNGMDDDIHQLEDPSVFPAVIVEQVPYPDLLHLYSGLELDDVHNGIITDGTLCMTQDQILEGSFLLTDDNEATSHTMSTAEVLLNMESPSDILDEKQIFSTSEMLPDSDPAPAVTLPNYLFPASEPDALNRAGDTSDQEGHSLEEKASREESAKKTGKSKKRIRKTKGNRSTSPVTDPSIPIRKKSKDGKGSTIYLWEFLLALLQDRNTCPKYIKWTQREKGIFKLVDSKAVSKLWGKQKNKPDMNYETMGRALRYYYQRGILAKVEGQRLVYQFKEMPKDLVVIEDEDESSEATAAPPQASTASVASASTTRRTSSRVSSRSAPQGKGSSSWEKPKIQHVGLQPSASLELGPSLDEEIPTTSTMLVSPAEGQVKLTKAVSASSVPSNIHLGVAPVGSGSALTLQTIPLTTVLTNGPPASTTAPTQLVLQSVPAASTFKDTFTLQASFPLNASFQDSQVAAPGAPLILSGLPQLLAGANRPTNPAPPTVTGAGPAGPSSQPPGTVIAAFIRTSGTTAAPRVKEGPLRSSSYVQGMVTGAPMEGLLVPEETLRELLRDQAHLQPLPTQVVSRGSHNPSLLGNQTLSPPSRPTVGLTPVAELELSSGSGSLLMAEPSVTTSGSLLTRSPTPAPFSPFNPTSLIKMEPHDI
# ETV5, sequence (P41161 whole entry): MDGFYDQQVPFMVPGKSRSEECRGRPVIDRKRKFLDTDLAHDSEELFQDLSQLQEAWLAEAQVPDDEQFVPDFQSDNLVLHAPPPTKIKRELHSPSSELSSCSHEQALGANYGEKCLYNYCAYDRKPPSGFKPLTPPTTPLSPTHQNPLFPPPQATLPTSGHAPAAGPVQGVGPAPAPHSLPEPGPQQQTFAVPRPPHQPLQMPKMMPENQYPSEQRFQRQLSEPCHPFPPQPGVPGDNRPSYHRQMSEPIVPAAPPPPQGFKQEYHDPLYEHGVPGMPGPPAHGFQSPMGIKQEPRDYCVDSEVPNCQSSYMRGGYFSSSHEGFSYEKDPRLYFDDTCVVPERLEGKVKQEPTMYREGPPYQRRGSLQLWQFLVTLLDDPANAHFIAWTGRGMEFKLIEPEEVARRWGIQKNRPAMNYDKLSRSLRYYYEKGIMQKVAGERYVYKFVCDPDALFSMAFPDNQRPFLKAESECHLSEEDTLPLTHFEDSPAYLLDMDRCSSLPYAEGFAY
# CRX, sequence (O43186 whole entry): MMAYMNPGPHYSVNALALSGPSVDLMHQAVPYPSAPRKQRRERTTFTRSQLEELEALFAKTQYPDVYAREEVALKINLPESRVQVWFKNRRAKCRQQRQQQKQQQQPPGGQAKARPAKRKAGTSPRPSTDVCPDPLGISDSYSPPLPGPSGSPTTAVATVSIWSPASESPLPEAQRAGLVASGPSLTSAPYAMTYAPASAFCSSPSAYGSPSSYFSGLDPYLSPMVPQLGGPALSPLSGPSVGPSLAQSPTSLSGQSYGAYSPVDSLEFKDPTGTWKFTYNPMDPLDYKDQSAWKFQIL
sequence,measurement,setting,value
CGAATT,binding signal,FEV,"1.14 fold enrichment (6-mer frequency, TF over GST control)"
same,binding signal,ETV5,"1.21 fold enrichment (6-mer frequency, TF over GST control)"
same,binding signal,HSF1,"1.79 fold enrichment (6-mer frequency, TF over GST control)"
same,binding signal,SPIC,"1.25 fold enrichment (6-mer frequency, TF over GST control)"
same,binding signal,ELF4,"1.17 fold enrichment (6-mer frequency, TF over GST control)"
same,binding signal,ELK4,"1.36 fold enrichment (6-mer frequency, TF over GST control)"
same,binding signal,ETV2,"1.02 fold enrichment (6-mer frequency, TF over GST control)"
same,binding signal,ELF3,"1.18 fold enrichment (6-mer frequency, TF over GST control)"
same,binding signal,CRX,"1.63 fold enrichment (6-mer frequency, TF over GST control)"

# Source: article PMC7862700, “An all-to-all approach to the identification of sequence-specific readers for epigenetic DNA modifications on cytosine”
